Results on 38 compounds are retold here after PubChem BioAssay AID720650 (Broad Institute, 2013).

Molecules are shown by their SMILES. A number with no mark means an inactive call. The source made the active and inactive calls. No rule for the calls is given here. Some results are limits rather than exact numbers.

This assay is described as follows: Biochemical counterscreen for C difficile toxins, absence of UDPG, inhibitor dose response (AID 720650). The settings on record: series mostly up to 19.5 µM; activity change, negative = inhibition: at the top concentration. (A counterscreen serves to expose hits that act by an unwanted route or on another target.)
Regarding `ClCC(CNCc1ccccc1)c1ccccc1` (stereo not drawn), the “activity change, negative = inhibition” value was -5.16%.
In the case of `COc1ccc(CNC(=O)C2=CC(c3ccc(OC)cc3)=NS(=O)(=O)N2C)cc1`, the “activity change, negative = inhibition” value was -8.76%.
For orientation: AC50 means the concentration at which the activity in the assay is half-maximal. For the compound `CC(=O)c1ccc(Nc2ccc(-c3ccccc3F)nn2)cc1`, the AC50 is over 39 µM.
For `Nc1nc(CCOc2ccc(F)cc2)cs1`, the “activity change, negative = inhibition” value is -9.71%.
The same measure, in the same setting: then `CNC(=O)C[C@H]1CC[C@@H]2[C@H](COc3ccc(NS(=O)(=O)c4ccccc4C)cc3C(=O)N2C)O1`, with 6.47% [at 21 µM].
In the case of `CC1(C)Cc2nc(Cl)c(C#N)cc2CO1`, the AC50 is over 39 µM.
Take `Cc1cc(C(C)(C)C)cc(CN2CCN(S(=O)(=O)c3cccs3)CC2)c1O`: the “activity change, negative = inhibition” value was -5.83%.
Regarding `Nc1ccc(-c2nc3ccc(N)cc3o2)cc1`, the concentration at half-maximal activity (AC50) was 12.5 µM (active).
On the same count and under the same terms, then `CCN(CC)CCNc1ccc(C)c2sc3ccc(O)cc3c(=O)c12`, with 5.7 µM (active).
Turning to `O=C(Cn1cc(COc2ccc(Cl)c(Cl)c2)nn1)NS(=O)(=O)c1ccccc1OC(F)(F)F`, the “activity change, negative = inhibition” value is -6.92%.
The same measure, in the same setting: in the case of `COc1ccc(C2=NS(=O)(=O)N(C)C(C(=O)NCc3ccc(F)cc3)=C2)cc1OC` it was -12.4%.
Same read-out and setting: in the case of `NC(=O)NN=C1CC2CC1C1C=CCC21` (stereo not drawn) it was -12.3%; in that of `CSc1cccc(NC(=O)CCc2ccccc2)c1`, 1.52%; in that of `Cc1ccc(C2=NS(=O)(=O)N(C)C(C(=O)NCc3ccc4c(c3)OCO4)=C2)cc1`, -9.33%.
As to `Cc1ccc(S(=O)(=O)N2CC(CO)=CCC2c2ccccc2)cc1` (stereo not drawn), the half-maximal activity concentration (AC50) was 8.79 µM (active).
For `CC(C)CNC(=O)c1c(F)c(F)c(F)c(F)c1F`, the “activity change, negative = inhibition” value was 2.96%.
As to `CN(C)/C=C(\C#N)C(=O)Nc1ccc(O)cc1F`, the half-maximal activity concentration (AC50) was 9.11 µM (active).
For `O=S(=O)(c1ccccc1)N1CCN(Cc2nnc(-c3ccccc3)o2)CC1`, the “activity change, negative = inhibition” value was -4.82%.
The same measure, in the same setting: in the case of `CCOc1ccccc1/C=C/c1onc(C)c1S(=O)(=O)N1CCC(C(=O)N(CC)CC)CC1` it was -11.7%.
Regarding `O=C(CSc1cccc2cccnc12)N/N=C/c1ccc(F)cc1`, the “activity change, negative = inhibition” value is -15.4%.
Consider `COc1cc(OC)cc(C(=O)NNC(=O)CN2C(=O)NC(C)(c3ccc(C)cc3)C2=O)c1` (stereo not drawn), for which the “activity change, negative = inhibition” value is -2.29%.
`Cc1cc(N/N=C/c2ccc(O)cc2)c2cccc(C)c2n1`: the AC50 is 16.3 µM (active).
Same read-out and setting: in the case of `O=C(CCNC(=O)c1ccccc1Cl)N/N=C\c1ccc(O)cc1` it was 15.8 µM (active).
With `COc1ccc(NC(=O)CSc2nccn2C)cc1S(N)(=O)=O`, the “activity change, negative = inhibition” value was 2.77%.
With `COc1ccc(CC(=O)C2C(=O)N(C)c3ccccc32)cc1OC` (stereo not drawn), the “activity change, negative = inhibition” value was 7.42%.
Take `COc1ccccc1/C=N/NC(=O)CC(=O)NCc1ccccc1`: the AC50 was over 39 µM.
The same measure, in the same setting: in the case of `COc1cc(O)ccc1C(=O)CCc1ccc(O)cc1` it was 10.7 µM (active).
Turning to `Cn1c(SCC(=O)c2cc3ccccc3o2)nnc1-c1ccccc1`, the “activity change, negative = inhibition” value is -12.4%.
Same read-out and setting: then `Cn1cnnc1SCC(=O)NC1CCCCC1`, with -1.35%; and `Oc1ccc(/C=N/Nc2nc(N3CCCC3)nc(N3CCCC3)n2)cc1O`, with -1.92%.
As for `COc1ccccc1N1CC(O)=C(c2nc3ccccc3s2)C1=N`, the AC50 was over 39 µM.
Take `Cc1ccc(C)c2nc(Cl)c(C3NC(=O)c4ccccc4N3)cc12` (stereo not drawn): the “activity change, negative = inhibition” value is -4.37%.
In the case of `CN(C)CCNc1ccc(CO)c2sc3ccc(O)cc3c(=O)c12`, the AC50 is 6.06 µM (active).
As to `CCNC(=O)[C@H]1[C@H](CO)[C@H]2Cn3c(ccc(-c4ccccc4)c3=O)[C@H]2N1CC`, the “activity change, negative = inhibition” value was 1.74%.
The same measure, in the same setting: then `CCN1/C(=C2\OC(=S)N(C)C2=O)C=Cc2ccccc21`, with -1.63%.
Same read-out and setting: in the case of `COc1ccc(C(=O)Nc2ccc3c(c2)C(=O)N(C)[C@@H]2CC[C@H](CC(=O)NCC4CC4)O[C@@H]2CO3)cc1` it was -13.2%.
The same measure, in the same setting: then `CNC(=O)C1CCN(S(=O)(=O)c2c(C)noc2/C=C/c2ccc(OC)cc2)CC1`, with -12.1%; and `C/C(=N\NC(N)=S)c1ccc2c(c1)OCCO2`, with -8.65%.
